A short description of the experiment: molecules binding r(CAG) RNA repeats, late stage dose response, late-stage follow-up, biochemical, fluorescence, dose response, powder samples (AID 720651). Conditions: r(CAG) RNA TO-PRO-1 dye displacement.

Molecules are shown by their SMILES. Some of the results follow. Calls of active or inactive are those of the source. No rule for the calls is given here.

Usually IC50 stands for the concentration that inhibits the measured activity by half.

Consider `O=C1CC(=O)N(Cc2ccccc2)C(=O)N1CCCCCCN1C(=O)CC(=O)N(Cc2ccccc2)C1=O`, for which the IC50 was 1.44 µM (active).

The values above are taken from PubChem BioAssay AID720651 (The Scripps Research Institute Molecular Screening Center, 2013).
